Screens as filed in PubChem.
Y pestis TopoI: Y. pestis Topo-I inhibition via cleavage products; Y. pestis Topo-I cleavage product accumulation, plate reader; activity, % at 10 µM; 360,000 compounds, 0.064% hits; in the data active = activity above about 50%, passing the limit was not always enough
PrP 5UTR inh: inhibition of PrP 5' UTR reporter expression. cell-based PrP 5' UTR mRNA reporter, plate reader. inhibition, % (concentration not given with the values). 340,000 compounds, 0.35% hits. AID 488862; in the data active = inhibition above about 52%
GDH-TPI counter-1: GDH-TPI coupled enzyme inhibition counter-screen; GDH-TPI coupled enzyme counterscreen, NADH absorbance; inhibition, % at 4.8 µM; 360,000 compounds, 1.2% hits; in the data active = inhibition above about 30%
Mtb FBA inh: Mtb fructose-bisphosphate aldolase inhibition | P9WQA3 | purified M. tuberculosis FBA, fluorescence read-out | inhibition, % at 1 µM | 360,000 compounds, 2.3% hits | AID 588726
Target sequence (P9WQA3 whole entry, looked up): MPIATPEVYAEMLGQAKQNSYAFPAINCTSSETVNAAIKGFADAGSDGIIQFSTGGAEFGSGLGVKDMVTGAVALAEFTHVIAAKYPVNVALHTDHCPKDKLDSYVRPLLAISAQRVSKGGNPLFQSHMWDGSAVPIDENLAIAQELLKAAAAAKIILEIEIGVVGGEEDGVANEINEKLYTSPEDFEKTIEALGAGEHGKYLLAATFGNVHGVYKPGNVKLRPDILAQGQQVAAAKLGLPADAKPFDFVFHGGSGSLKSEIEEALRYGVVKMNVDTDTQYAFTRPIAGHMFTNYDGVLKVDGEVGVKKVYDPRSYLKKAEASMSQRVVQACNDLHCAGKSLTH
Mtb hypoxia inh: reduces hypoxia-regulated biosensor signal in M. tuberculosis. M. tuberculosis hypoxia-regulated fluorescent reporter, fluorescence. AID 1159583. 300,000 compounds, 0.1% hits. fluorescence inhibition, % (concentration not given with the values); in the data active = fluorescence inhibition mostly above about 23%, no sharp cut-off; inactive = mostly below about 17%
PrPC surface inh: cell surface PrPC inhibition, primary TR-FRET screen; 370,000 compounds, 0.43% hits; TR-FRET read-out; inhibition, % at 13.8 µM; in the data active = inhibition above about 24%
Mtb FBA inh conf: Mtb FBA inhibition, confirmed | shares compounds with Mtb FBA inh | purified M. tuberculosis FBA, fluorescence read-out | 5,600 compounds, 78% hits | AID 651616 | inhibition, % at 1 µM
GDH-TPI counter-2: counter-screen for M. tuberculosis FBA inhibitors: GDH-TPI coupled enzyme inhibition. shares compounds with Mtb FBA inh. GDH-TPI coupled enzyme counterscreen, fluorescence. inhibition, % at 1 µM. 5,600 compounds, 81% hits. AID 652141; in the data active = inhibition above about 10%
GDH-TPI DR: inhibits GDH-TPI coupling enzymes in dose response; shares compounds with Mtb FBA inh; GDH-TPI coupled enzyme assay, fluorescence, artifact counterscreen; 170 compounds, 79% hits; AID 652145; IC50, µM; call rule not given here
Of the large screens only hits and unclear results are named; the others gave an inactive call (follow-up assays come after a bar, where shown). In the library only some 3.8% were active in any assay of this set; here they are far more common. Cut-off read from the data, not from the text of the source, unless noted: active = inhibition above about 27%; inactive = the rest.

CN1CCN(C(=O)c2cc3c(ccc4ccccc43)oc2=O)CC1	Mtb FBA inh 54.0 (no result: Mtb hypoxia inh) | Mtb FBA inh conf 45.1 | GDH-TPI counter-2 30.5
CN(CC(=O)Nc1ccc(Cl)cc1)C(=O)c1ccc(N2CCCC2=O)cc1	none (no result: PrP 5UTR inh)
CCCC1Cc2c(sc3ncnc(N)c23)CO1 (stereo unspecified)	Mtb FBA inh 27.5 (no result: Mtb hypoxia inh) | Mtb FBA inh conf 142.4 | GDH-TPI counter-2 120.9
Cc1cc([N+](=O)[O-])nn1Cc1ccc(C(=O)NN=Cc2ccc(N(C)C)cc2)cc1	none (no result: Y pestis TopoI, PrP 5UTR inh, GDH-TPI counter-1, Mtb FBA inh, PrPC surface inh)
CCOc1ccc(-c2cc(C(=O)OC)nc3c2c(=O)n(C)c(=O)n3C)cc1	Mtb FBA inh 33 | Mtb FBA inh conf 118 | GDH-TPI counter-2 91
Clc1nc2c(ccc3ccccc32)[nH]1	none
Clc1ccc(-c2nnc(N3CCOCC3)o2)cc1	Mtb FBA inh 40 | Mtb FBA inh conf 92 | GDH-TPI counter-2 56
Cc1ccc(S(=O)(=O)Nc2ccc(Cl)cn2)cc1	none
CC(C)C(=O)NCCn1ccc2ccccc21	Mtb FBA inh 30 (no result: Mtb hypoxia inh) | Mtb FBA inh conf 102 | GDH-TPI counter-2 88
CC1(C(=O)NCc2ccccc2)Cc2c(-c3ccccc3)ccnc2O1 (stereo unspecified)	none (no result: PrP 5UTR inh, Mtb hypoxia inh)
COc1cc(C=NNc2ccccn2)ccc1OCC(C)C	none (no result: Y pestis TopoI, PrP 5UTR inh, GDH-TPI counter-1, Mtb FBA inh, PrPC surface inh)
Cc1cccc(NC(=S)Nc2cccc(C)n2)n1	Mtb FBA inh 91 | Mtb FBA inh conf inactive | GDH-TPI counter-2 inactive
CC1(C)Cc2nc(N)c(C(=O)NCCO)cc2CO1	Mtb FBA inh 98 (no result: Mtb hypoxia inh) | Mtb FBA inh conf active | GDH-TPI counter-2 active
Cc1cc(C)c2nc(-c3ccccn3)cc(C(=O)NCc3ccc(S(N)(=O)=O)cc3)c2c1	Mtb FBA inh 50 | Mtb FBA inh conf inactive | GDH-TPI counter-2 inactive
Clc1ccc(/C=C/c2nc3ccccc3[nH]2)c(Cl)c1	Mtb FBA inh 63 | Mtb FBA inh conf 60 | GDH-TPI counter-2 44
CC(C)(C)c1ccc(/C=C(\c2nc3ccccc3[nH]2)S(=O)(=O)c2ccccc2)cc1	none (no result: PrPC surface inh)
Cc1cc(C(=O)CSc2nnc(-c3ccccc3)n2-c2ccccc2)c(C)n1-c1ncn[nH]1	none
C#CCOCCOCCOCCNc1nc(N2CCN(C(=O)C(CCC(=O)O)n3cc(C(N)CCCCN)nn3)CC2)nc(N2CCN(C(=O)C(C(C)O)n3cc(C(N)CCCCN)nn3)CC2)n1 (stereo unspecified)	none (no result: Y pestis TopoI, PrP 5UTR inh, GDH-TPI counter-1, Mtb FBA inh, PrPC surface inh)
Cc1ccc(N2N=C(c3ccc(F)cc3)CC2c2ccco2)cc1 (stereo unspecified)	Mtb FBA inh 62 | Mtb FBA inh conf 112 | GDH-TPI counter-2 96
CCOC(=O)C1=C(C)OC(N)=C(C#N)C1c1cc2c(cc1[N+](=O)[O-])OCO2 (stereo unspecified)	Mtb FBA inh 32.8 | Mtb FBA inh conf 42.1 | GDH-TPI counter-2 26.2
CC1(C)C=Cc2cc3ccc(=O)oc3cc2O1	Mtb FBA inh 48 (no result: Mtb hypoxia inh) | Mtb FBA inh conf inactive | GDH-TPI counter-2 inactive | GDH-TPI DR 5.7
CCOC(=O)C1=C(C)OC(N)=C(C#N)C1c1cc(OC)c2c(c1)OCO2 (stereo unspecified)	none (no result: Mtb hypoxia inh)
O=C(Cc1cc(=O)oc2cc(O)ccc12)N[C@@H](Cc1c[nH]c2ccccc12)C(=O)O	Mtb FBA inh 37 | Mtb FBA inh conf active | GDH-TPI counter-2 161
CCOC(=O)C1=C(C)NC2=C(C(=O)CC(C)(C)C2)C1c1cccc(C)n1 (stereo unspecified)	Mtb FBA inh 37 | Mtb FBA inh conf 174 | GDH-TPI counter-2 159
Oc1ccc(C=NN=Cc2ccc(O)cc2)cc1	none (no result: Y pestis TopoI, PrP 5UTR inh, GDH-TPI counter-1, Mtb FBA inh, PrPC surface inh)
CC(C)Cc1ccc(CN2CCCC(NC(=O)c3cnc4ccccn4c3=O)C2)cc1 (stereo unspecified)	none
COC(=O)c1ccc2nc(Nc3nc4ccc(F)cc4s3)sc2c1	PrP 5UTR inh 81.1, Mtb FBA inh 37.9 | Mtb FBA inh conf 130.8 | GDH-TPI counter-2 121.8
Cc1cc(OCC(=O)NC(Cc2c[nH]c3ccc(O)cc23)C(=O)O)c2c(C)c(C)c(=O)oc2c1 (stereo unspecified)	Mtb FBA inh 33 (no result: Mtb hypoxia inh) | Mtb FBA inh conf active | GDH-TPI counter-2 active
